IL-1B inflam inh = blocks inflammasome-driven IL-1 beta release. THP-1 LPS/ATP IL-1B secretion, AlphaLISA, 16 h; active compounds read low. activity change, % at 57.5 µM. actives 4.7% (n = 360,000); in the data active means activity change below about -50%; inconclusive means mostly about -30% to -49%; further: on the % scale 0 is the no-effect control and ±100 the full control effect
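THP-1 cells pretreated 1 hr with compounds (up to 57.5 uM final), then stimulated with LPS (250 ng/mL final) plus ATP (1.25 mM final); secreted IL-1B measured by AlphaLISA after 16 hr, decreased signal indicating inhibition.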
HepG2 tox = kills HepG2 cells in TGF-b inhibitor counter-screen; HepG2 CAGA-GFP viability, ATP luminescence, 18 h; Potency, µM (titrated, usually from 46.1 µM), inactives show at the top dose activity change, negative = cytotoxicity, hits mostly cytotoxic; actives 0.76% (n = 410,000); further: potency means the concentration at half of the fitted maximal effect
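CellTiter-Glo luminescence gave cytotoxicity after 18 hours at 37 degrees C. The cells were HepG2 CAGA-GFP in 1% FBS DMEM, stimulated with 500 pg/mL TGF-beta after compound addition. %Activity was normalised to no-cell wells (complete cell-killing) and DMSO (no toxicity), and curves were fitted and classified.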
DT40 TDP1 no CPT = qHTS for Inhibitors of human tyrosyl-DNA phosphodiesterase 1 (TDP1): qHTS in cells in absence of CPT; actives 15% (n = 420,000); DT40 Tdp1-/- hTDP1 cells, no CPT, ATP luminescence, 48 h; AID 686978, 2013; Potency, µM (highest dose often 46.2 µM), for the others: at the highest dose activity change, negative = growth inhibition, most hits filed as inhibitors; further: potency means the concentration at half of the fitted maximal effect; on the % scale 0 is the no-effect control and ±100 the full control effect; nearly all actives have a fitted effect of over 55% in size
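Readout: luminescence from CellTiter-Glo after 30 min in the dark at RT. Cells: DT40 Tdp1-/- with stable hTDP1, 400/well. Exposure: compounds alone, ≥48 hr, 37 °C.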
DT40 TDP1 CPT = growth inhibition of DT40 Tdp1-/-;hTDP1 cells with camptothecin (screen for TDP1 inhibitors). chicken DT40 Tdp1-/-;hTDP1 cells + 20 nM CPT, ATP luminescence, 48 h. Potency, µM (doses to about 46.2 µM), for the others: at the top dose activity change, negative = growth inhibition, usual class: inhibitors. actives 12% (n = 420,000). AID 686979; further: potency means the concentration at half of the fitted maximal effect; on the % scale 0 is the no-effect control and ±100 the full control effect; nearly all actives have a fitted effect of over 55% in size
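Chicken DT40 Tdp1-/- cells stably complemented with human TDP1 were seeded at 400 cells/well in medium containing 20 nM camptothecin, exposed to pin-transferred compounds, and grown at 37 °C for at least 48 hr. Viability was read as ATP luminescence.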
TGFb inhibitor = inhibitors of TGF-b signaling. Potency, µM (doses to about 46.1 µM), for inactives: at the top dose activity, negative = inhibition, actives largely listed as inhibitors. HepG2 CAGA-GFP TGF-b/SMAD3 reporter, GFP fluorescence, 18 h; TGF-beta stimulated, 500 pg/mL final. actives 1.2% (n = 410,000); further: potency means the concentration at half of the fitted maximal effect; on the % scale 0 is the no-effect control and ±100 the full control effect; nearly all actives have a fitted effect of over 65% in size
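Inhibition was scored as loss of TGF-beta-induced (500 pg/mL final, 18 hours, 37 degrees C) GFP in HEPG2 cells carrying a CAGA-GFP reporter, in DMEM with 1% FBS. Well GFP was summed per cell; Activity was normalised to unstimulated and stimulated DMSO wells, then concentration-response fitting.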
TDP1 inh = inhibitors of human tyrosyl-DNA phosphodiesterase TDP1. recombinant TDP1, AlphaScreen DNA substrate cleavage. Q9NUW8. AID 485290. actives 0.28% (n = 350,000). Potency, µM (highest dose often 130 µM), for inactives: top-dose activity change, negative = inhibition, actives largely listed as inhibitors; further: potency means the concentration at half of the fitted maximal effect; on the % scale 0 is the no-effect control and ±100 the full control effect; nearly all actives have a fitted effect of over 40% in size
Target sequence (Q9NUW8 whole entry, looked up): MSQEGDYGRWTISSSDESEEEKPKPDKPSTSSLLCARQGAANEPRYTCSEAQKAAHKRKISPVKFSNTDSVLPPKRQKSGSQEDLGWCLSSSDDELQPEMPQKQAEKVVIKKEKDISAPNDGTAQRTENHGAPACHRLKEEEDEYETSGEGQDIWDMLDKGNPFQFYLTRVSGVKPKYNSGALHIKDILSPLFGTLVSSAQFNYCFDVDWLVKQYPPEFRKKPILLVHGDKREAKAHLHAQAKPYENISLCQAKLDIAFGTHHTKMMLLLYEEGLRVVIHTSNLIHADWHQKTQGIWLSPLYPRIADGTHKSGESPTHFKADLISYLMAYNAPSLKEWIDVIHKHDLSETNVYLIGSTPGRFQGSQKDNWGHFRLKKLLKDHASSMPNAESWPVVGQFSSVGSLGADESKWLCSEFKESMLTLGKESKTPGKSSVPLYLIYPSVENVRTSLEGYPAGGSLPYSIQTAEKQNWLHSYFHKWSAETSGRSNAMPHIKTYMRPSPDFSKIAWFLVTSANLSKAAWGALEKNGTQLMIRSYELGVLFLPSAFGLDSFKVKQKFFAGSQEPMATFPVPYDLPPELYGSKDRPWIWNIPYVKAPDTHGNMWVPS
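Here, a 5' biotin and 3' phosphotyrosine-FITC DNA oligonucleotide reports Tdp1 activity: intact substrate bridges AlphaScreen beads, while cleavage leaves a 3' phosphate and drops signal. All incubations at room temperature.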
* = called active by the depositor; i = inactive; ? = inconclusive; . = no result given; [ ] = dose if it differs, or a comment. Most compounds without a hit are left out; they make up all but 19% or so of the library. Unless noted, the call rests on the fitted dose curve; in most records, active means well fitted curve in the direction sought with a large enough effect; inconclusive means small, poorly fitted or top-dose-only effect, or another doubt; inactive means no such curve, though single readings can be large; an effect the other way counts as inactive or inconclusive.

SMILES	IL-1B inflam inh	HepG2 tox	DT40 TDP1 no CPT	DT40 TDP1 CPT	TGFb inhibitor	TDP1 inh
Oc1cccc(Nc2nc(-c3ccccc3)nc3ccccc23)c1	-91*	-21%	?	?	?	.
COC(=O)c1ccc(C(/C=C/[C@@H](C)C(=O)NCc2ccccc2)NC(=O)OCc2ccccc2)cc1 (some centres undefined)	.	.	.	.	.	9%
CN(c1ccc(C(=O)NCc2ccccn2)cc1)S(=O)(=O)c1ccc(Cl)cc1	i	0%	6%	2%	-9%	6%
N#CCS(=O)(=O)c1ccccc1	12	5%	-3%	15%	-3%	.
Cc1ccc(NC(=O)c2ccc(-c3cc(Cl)ccc3Cl)o2)c(C)c1	-17	-45%	?	21µM*	-21%	.
COc1ccccc1NC(=O)Cn1c(=O)n(Cc2nc(-c3ccccc3)no2)c(=O)c2ccccc21	.	8%	?	-28%	-2%	3%
C/C=C/c1ccc(OCCOCCNCc2ccccc2)c(OC)c1	?	-47%	18µM*	?	?	.
O=C(COc1ccc2c(-c3ccccc3)cc(=O)oc2c1)N[C@H](Cc1c[nH]c2ccccc12)C(=O)O	4	6%	-3%	16%	-4%	.
Cc1cc(C)nc(NC(=NCCc2c[nH]c3ccccc23)NC(=O)C(C)(C)C)n1	-1	-5%	15µM*	?	13%	.
O=c1[nH]cnc2c1ncn2C1CCC(CO)O1 (centres undefined)	1	11%	?	13µM*	4%	.
CCOc1ccc(CNC(=O)c2cccc(NC(=O)N3CCSc4ncccc43)c2)cc1	.	-1%	23µM*	?	0%	6%
CCCCCCN1C[C@H](O)[C@@H](n2cc(-c3ccc(F)cc3)nn2)C[C@@H]1c1ccc(C)cc1	-18	-33%	23µM*	?	-24%	.
Cc1ccc(N(C(=O)c2csnn2)C(C(=O)NC2CCCCC2)c2ccccn2)cc1C (centres undefined)	8	-27%	-16%	-5%	-5%	7%
COCCN(C(=O)CCC(=O)Nc1ccccn1)C(C(=O)NCCC(C)C)c1ccc(F)cc1 (centres undefined)	5	1%	-6%	3%	12%	4%[0.0935 µM]
O=C(c1ccc2c(c1)OCO2)N1CCOc2ccc(CN3CCC(Oc4cccnc4)CC3)cc2C1	.	.	-15%	-1%[9.04 µM]	.	.
COc1ccc(-c2nc3c(c4c2C[C@H](c2ccccc2)OC4)CN(S(=O)(=O)c2ccc4c(c2)OCCN4C)CC3)c(C)c1	.	.	.	.	.	9%[21 µM]
Cc1c(CN(C)C)c2c(n1Cc1ccccc1)C(=O)c1ccccc1-2	-63*	-61%	?	?	19%	10%
COc1cc(OC)cc(-c2c(C#Cc3ccsc3)c3cc(-c4ccc5c(c4)OCCO5)ccc3n2C)c1	5	4%	-12%	-7%	0%	1%
O=C(N/N=C/c1c(O)ccc2ccccc12)c1ccc(Br)o1	91	-58%	4.6µM*	5.2µM*	0%	?
Cc1ccc(S(=O)(=O)Nc2ccc(N(C)C)cc2)cc1	-21	35%	?	-24%	-9%	5%
CN1CCN(CCCNC(=O)c2ccc3nc(Cc4ccccc4)oc3c2)CC1	.	10%	2%	5%	0%	3%
CCN(CC)c1ccc(/C=C(\C#N)c2ccccn2)cc1	?	-18%	2.6µM*	2.6µM*	-1%	-1%
Cc1nc2c(-c3ccc(F)cc3)c(C)nn2c(C)c1CCC(=O)NCc1ccc(F)cc1	.	0%	-9%	-8%	-5%	3%
COc1ccc(NC(=O)CCc2c(C)nc3c(-c4ccc(F)cc4)c(C)nn3c2C)c(OC)c1	.	2%	21µM*	23µM*	-3%	6%

High-throughput results deposited in PubChem BioAssay by National Center for Advancing Translational Sciences (NCATS).
